# Laboratory results reported in the supplement of paper PMC11417369.
# In all, about 25,000 sequences were measured (“ln(normalized median fluorescence intensity)”: median about 9.7, highest 2% from about 11 on). The sample holds the highest values, similar sequences and a random draw of the others, so the mix is not that of the screen.
# Test system: PfAP2-HC AP2 domain (GST-tagged)
# Test: gcPBM binding intensity (ln(normalized median fluorescence intensity)); higher = stronger DNA binding
# Method in brief: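 Probes on an Agilent 4 × 180k array were primer-extended, double-stranded and 36 bp long, taken from intergenic genomic regions, with negative controls added. GST-tagged P. falciparum DNA-binding domains from E. coli, about 25 μg on average, were applied to the array for 1 h in 1× PBS containing 1% milk, 0.2 mg/ml BSA, 0.5% salmon testes DNA and 0.03% Triton X-100. Binding intensity, obtained after Alexa488 anti-GST antibody detection and a 488 nm scan, is the highest Masliner-normalised natural-log median intensity across replicate spots of either probe orientation.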
row,Sequence,gcPBM binding intensity (ln)
1,TATACATACATACATACACACACACCGATATATATA [CACACA_site7896],10.2
2,AACAAATACGAACACACACACACACTAAAAAAAAAA [CACACA_site6386],10.8
3,ACCATACATACATACACACACACACGCATATTTATA [CACACA_site7386],11.2
4,CACAGATAAATTAACACACACACACCCATATATATA [CACACA_site3960],10.5
5,CCCACAGACGGACACACACACACATATATATATATA [CACACA_site4352],11.1
6,ATCAAAAGAAAACACACACACATACAGATATATATA [CACACA_site5974],11.2
7,GCACTAAAAAAATAAACACACAGATTTATATAATAT [CACACA_site1381],9.79
8,CTATTTCATGGACACACACACACAAACAAACATATA [CACACA_site4696],11.1
9,CAAAAGGATAGGCACACACACACACCCATATATATA [CACACA_site2199],11.1
10,AATTAAATTACTTATACACACATAAAATGCCTGTAT [CACACA_site6597],9.84
11,TTTATATTAATTTGTGTAAATGCATATGATGAGCAT [XGTACX_negctrl_site254],9.41
12,AAACCAAGGCACAATAATTAAATAAATAAAATCATG [GTGCAC_negctrl_site574],9.58
13,GTGATTAATATATACACACATACATATATATATATA [CACACA_site2817],9.81
14,AAAAAAATAAGACACACACACAAAAAAATAAAAATA [CACACA_site6357],10.6
15,CAATCAAATGGACACACACACACCTAAACATAAAAG [CACACA_site5524],10.5
16,AAAAAAAATACATACACACACACACGCACATATATA [CACACA_site7645],11.7
17,ATTTCGTTCTTTTATGCACACTCAACATATAAATTA [CACACA_site8322],9.93
18,AATAAACATAAATAAAAATTATAAAATATATATATG [CACACA_negctrl_site1709],9.75
19,AAGTAAAATAAGTATACACACATAAATATATATATA [CACACA_site685],10.1
20,TTTAAAAAAAAAAAAAAAAATTAAATGAATTATTAA [CACACA_negctrl_site1121],8.95
21,AGAAAAGAGAAATGGGCACACACACCCATATTATAT [CACACA_site8433],10.1
22,TTTTCTTGTAAATTACGTACGAATGTGTAGAGAAAT [XGTACX_site1339],9.47
23,ATCACATAAAATATGAATATATATTTTATATATATA [CACACA_negctrl_site340],9.53

row,Sequence,gcPBM binding intensity (ln)
1,AATAAAAAAAAACGCACACACAAATATATTCCATTC [CACACA_site1224],10.4
2,TACAGACATAGACACACACACACGCATAAAAAAAAA [CACACA_site6820],11.4
3,AACAAATACGGACACACACACACACTAGAAAAAAAA [CACACA_site4442],11
4,CAAAATAATATATATACACACACACCGATATATATA [CACACA_site8082],10.8
5,TAGAAAAAATAAAATAGTACACATCCAAAAAAAAAA [XGTACX_site7829],9.71
6,ATGTTTTATAAAAGGCGTACACATATGCTTAAGTAA [XGTACX_site6232],9.71
7,TAAAATTTTTTTGTTTGTACATATATATATATAATA [XGTACX_site5609],9.53
8,CATACACCCATACATACACACATACATATATATATA [CACACA_site8591],9.98
9,CAATATATTTGATTTACACACTTACAATGTATTTAA [CACACA_site5632],9.79
10,TATTTAACACCTTATACACACTTTCTTCCTTTTTTA [CACACA_site4590],10.1
11,TTTATTTATATAATTACACACATATATACACAAATG [CACACA_site8903],9.79
12,TCTTACAAAAAACAAACAGAGAAAAATATAAGGAAA [XGTACX_negctrl_site520],9.61
13,ACGGACTTAAAATACACACACACCAAAAAAAAAAAA [CACACA_site7304],10.2
14,TACATATATAAAAAAACACACACATATATATATATA [CACACA_site8315],9.93
15,TAATTTTTTTTTTTTTTTTTTGTACTTCATTTTTAT [CACACA_negctrl_site1395],9.58
16,TATTACATACCTTATTGTACAAATTATATATTAAAG [XGTACX_site7334],9.54
17,AAAAAAAAAAAAAACACACATACACGCCCACCCATA [CACACA_site3391],10.4
18,TTTTTAAATATAAACAAAAAAAAAAAATATATCAAT [XGTACX_negctrl_site328],9.43
19,GGACAACAAACAAACACACACAAAAAAAAAATAAAA [CACACA_site3791],11
20,AATATTATATTTTATTGTACTAATAAAAATATATGC [XGTACX_site5435],9.43
21,ATTTTATGATATATTTGTACTTAACATTTGGATATA [XGTACX_site5888],9.6
22,AAAAAATATAAAAAAACACACAAAAAAAAAAAAAAA [CACACA_site1382],9.71
